According to paper PMC5540273 (PLoS ONE, 2017):

Each compound was assayed on SIK2. Conditions: concentration: 1 μM, replicates: in singlicate; n = 1.
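Further: KINOMEscan kinase panel screen.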

Row | SMILES | %Inh [%]
1 | CC(=O)Nc1nc2cnc(Nc3cc(NC(=O)c4cccc(CCC#N)c4)ccc3C)nc2s1 | 0
2 | Cc1nnc(-c2ccc3occ(-c4ccc(S(C)=O)cc4)c3c2)[nH]1 (stereo not shown) | 19
3 | Cc1ccc(NC(=O)Nc2cccc(Cl)c2)cc1-c1ccc(C(=O)Nc2ccncc2)cc1 [GSK1398468] | 0
4 | COc1ccc(Nc2nccc(-c3cccc(NC(=O)c4cc5cc(F)ccc5[nH]4)c3)n2)cc1 [GSK1229782] | 1
5 | COc1cccc(-c2cc(-c3c[nH]nc3-c3ccccn3)ccn2)c1 [GW680338] | 0
6 | Fc1cc(Cl)ccc1Nc1ccnc2cc(-c3ccc(CN4CCCCC4)o3)ccc12 [GW560116] | 22
7 | O=C(Nc1ccc2c(c1)OCO2)NC1CCN(c2ccnc(Nc3ccc(F)cc3)n2)C1 (stereo not shown) [GSK1379724] | 0
8 | O=C(Nc1ccccc1)Nc1cccc(Oc2ccc3nccn3n2)c1 | 12
9 | Cn1ccc2ncnc(Oc3ccc(NC(=O)Nc4ccccc4)cc3)c21 | 27
10 | Cc1ccc(-c2cc(-c3c[nH]nc3-c3ccccn3)ccn2)cc1 [GW684088] | 0
11 | O=C(O)COc1ncnc2cc(-c3ccc4[nH]ncc4c3)sc12 | 0
12 | C[C@@H]1CCCCN1c1cc(-c2ccc3c(N)n[nH]c3c2)nc(N)n1 [GSK2258759] | 0
13 | COc1cc(Nc2nccc(N3CCC(NC(=O)Nc4cc(C)ccc4C)C3)n2)cc(OC)c1OC (stereo not shown) [GSK1379762] | 6
14 | Nc1nc(-c2nccs2)c(-c2ccnc3ccccc23)s1 [GW693542] | 0
15 | Cn1cncc1-c1ccc2ncnc(Nc3ccc(OCc4ccccc4)cc3)c2c1 [GW320571] | 13
16 | Cc1cccc(-c2nc(Nc3ccc4[nH]ncc4c3)c3ccccc3n2)n1 [GW857175] | 0
17 | O=C1NC(=O)C(N2CCc3ccccc32)=C1c1ccccc1Cl [SB-373598] | 6
18 | O=C(Nc1n[nH]c2nc(-c3nccs3)c(Br)cc12)C1CC1 [SB-742251] | 0

Row | SMILES | %Inh [%]
19 | CCCc1ccc(S(=O)(=O)NC2CCN(c3ccnc(Nc4ccc(F)cc4)n3)C2)cc1 (stereo not shown) [GSK1379715] | 0
20 | Fc1cccc(COc2nnc(-c3ccc4c(c3)CCO4)o2)c1 | 0
21 | CS(=O)(=O)c1ccc(-c2c(-c3ncn[nH]3)sc(N3CCOCC3)c2C#N)cc1 | 0
22 | COc1ccc(CNC(=O)NC2CCN(c3ccnc(Nc4cc(OC)c(OC)c(OC)c4)n3)C2)cc1 (stereo not shown) [GSK1379748] | 0
23 | O=c1cc(N2CCOCC2)nc2n(Cc3cccc(Cl)c3Cl)ccn12 [GSK2286295] | 0
24 | Cc1ccccc1-n1cnc2c(N)ncnc21 [SKF-97510] | 0
25 | Cc1cccc(-c2nc(-c3ccc(S(C)(=O)=O)cc3)sc2-c2ccnc(NCCc3ccccc3)c2)c1 | 11
26 | Cc1cccc(-c2nc(C)cc(Nc3ccncc3)n2)n1 [GSK257997] | 0
27 | Cc1cc(-c2ccc3c(c2)CC[C@@H](N[C@@H](C)c2ccccc2)C3)cnc1N.Cl [GW412617] | 3
28 | Cc1ccc(NC(=O)Nc2cc(C(C)(C)C)nn2-c2ccccc2)cc1 [GSK1014915] | 4
29 | COc1cc2ncn(-c3cc(OCC4CCCO4)c(C(N)=O)s3)c2cc1OC (stereo not shown) [GSK204607] | 93.5
30 | COc1cccc(NC(=O)NC2CCN(c3ccnc(Nc4ccc(F)cc4)n3)C2)c1 (stereo not shown) [GSK1379721] | 0
31 | CC1=C(C(=O)Nc2cc3cn[nH]c3cc2F)C(c2ccc(C(F)(F)F)cc2)CC(=O)N1 (stereo not shown) [GSK429286] | 0
32 | COc1ccc(C2=C(Nc3cccc(C(=O)O)c3)C(=O)NC2=O)cc1 [SB-390765] | 9
33 | COc1cc2ncnc(Nc3ccc4nc(-c5ccccc5)[nH]c4c3)c2cc1OC.Cl [GW282450] | 2
34 | CN1C(=O)C(Nc2ccc(Cl)c(C(=O)O)c2)=C(c2ccc(Cl)cc2)C1=O [SB-404290] | 0
35 | Cl.NC(=O)c1cccc(Nc2nccc(Nc3ccc(Oc4cccc(Cl)c4)c(Cl)c3)n2)c1 [GW659008] | 5

Each compound was assayed on SIK. Conditions: concentration: 1 μM, replicates: in singlicate; n = 1.

Row | SMILES | %Inh [%]
36 | CC(=O)Nc1nc2cnc(Nc3cc(NC(=O)c4cccc(CCC#N)c4)ccc3C)nc2s1 | 16
37 | Cc1nnc(-c2ccc3occ(-c4ccc(S(C)=O)cc4)c3c2)[nH]1 (stereo not shown) | 7
38 | Cc1ccc(NC(=O)Nc2cccc(Cl)c2)cc1-c1ccc(C(=O)Nc2ccncc2)cc1 [GSK1398468] | 5
39 | COc1ccc(Nc2nccc(-c3cccc(NC(=O)c4cc5cc(F)ccc5[nH]4)c3)n2)cc1 [GSK1229782] | 17
40 | COc1cccc(-c2cc(-c3c[nH]nc3-c3ccccn3)ccn2)c1 [GW680338] | 0
41 | Fc1cc(Cl)ccc1Nc1ccnc2cc(-c3ccc(CN4CCCCC4)o3)ccc12 [GW560116] | 9
42 | O=C(Nc1ccc2c(c1)OCO2)NC1CCN(c2ccnc(Nc3ccc(F)cc3)n2)C1 (stereo not shown) [GSK1379724] | 0
43 | O=C(Nc1ccccc1)Nc1cccc(Oc2ccc3nccn3n2)c1 | 0
44 | Cn1ccc2ncnc(Oc3ccc(NC(=O)Nc4ccccc4)cc3)c21 | 0
45 | Cc1ccc(-c2cc(-c3c[nH]nc3-c3ccccn3)ccn2)cc1 [GW684088] | 0
46 | O=C(O)COc1ncnc2cc(-c3ccc4[nH]ncc4c3)sc12 | 8
47 | C[C@@H]1CCCCN1c1cc(-c2ccc3c(N)n[nH]c3c2)nc(N)n1 [GSK2258759] | 0
48 | COc1cc(Nc2nccc(N3CCC(NC(=O)Nc4cc(C)ccc4C)C3)n2)cc(OC)c1OC (stereo not shown) [GSK1379762] | 0
49 | Nc1nc(-c2nccs2)c(-c2ccnc3ccccc23)s1 [GW693542] | 0
50 | Cn1cncc1-c1ccc2ncnc(Nc3ccc(OCc4ccccc4)cc3)c2c1 [GW320571] | 6
51 | Cc1cccc(-c2nc(Nc3ccc4[nH]ncc4c3)c3ccccc3n2)n1 [GW857175] | 0
52 | O=C1NC(=O)C(N2CCc3ccccc32)=C1c1ccccc1Cl [SB-373598] | 0
53 | O=C(Nc1n[nH]c2nc(-c3nccs3)c(Br)cc12)C1CC1 [SB-742251] | 6

Row | SMILES | %Inh [%]
54 | CCCc1ccc(S(=O)(=O)NC2CCN(c3ccnc(Nc4ccc(F)cc4)n3)C2)cc1 (stereo not shown) [GSK1379715] | 0
55 | Fc1cccc(COc2nnc(-c3ccc4c(c3)CCO4)o2)c1 | 0
56 | CS(=O)(=O)c1ccc(-c2c(-c3ncn[nH]3)sc(N3CCOCC3)c2C#N)cc1 | 39
57 | COc1ccc(CNC(=O)NC2CCN(c3ccnc(Nc4cc(OC)c(OC)c(OC)c4)n3)C2)cc1 (stereo not shown) [GSK1379748] | 0
58 | O=c1cc(N2CCOCC2)nc2n(Cc3cccc(Cl)c3Cl)ccn12 [GSK2286295] | 0
59 | Cc1ccccc1-n1cnc2c(N)ncnc21 [SKF-97510] | 0
60 | Cc1cccc(-c2nc(-c3ccc(S(C)(=O)=O)cc3)sc2-c2ccnc(NCCc3ccccc3)c2)c1 | 7
61 | Cc1cccc(-c2nc(C)cc(Nc3ccncc3)n2)n1 [GSK257997] | 0
62 | Cc1cc(-c2ccc3c(c2)CC[C@@H](N[C@@H](C)c2ccccc2)C3)cnc1N.Cl [GW412617] | 12
63 | Cc1ccc(NC(=O)Nc2cc(C(C)(C)C)nn2-c2ccccc2)cc1 [GSK1014915] | 0
64 | COc1cc2ncn(-c3cc(OCC4CCCO4)c(C(N)=O)s3)c2cc1OC (stereo not shown) [GSK204607] | 0
65 | COc1cccc(NC(=O)NC2CCN(c3ccnc(Nc4ccc(F)cc4)n3)C2)c1 (stereo not shown) [GSK1379721] | 0
66 | CC1=C(C(=O)Nc2cc3cn[nH]c3cc2F)C(c2ccc(C(F)(F)F)cc2)CC(=O)N1 (stereo not shown) [GSK429286] | 0
67 | COc1ccc(C2=C(Nc3cccc(C(=O)O)c3)C(=O)NC2=O)cc1 [SB-390765] | 14
68 | COc1cc2ncnc(Nc3ccc4nc(-c5ccccc5)[nH]c4c3)c2cc1OC.Cl [GW282450] | 0
69 | CN1C(=O)C(Nc2ccc(Cl)c(C(=O)O)c2)=C(c2ccc(Cl)cc2)C1=O [SB-404290] | 0
70 | Cl.NC(=O)c1cccc(Nc2nccc(Nc3ccc(Oc4cccc(Cl)c4)c(Cl)c3)n2)c1 [GW659008] | 12
